In the supplement of paper PMC12350171:
Structures can show the parent of a compound that is named as a salt.

Columns and labels:
Assay in all cases: growth AUC normalised to DMSO control (median) (fraction of control); higher = less growth inhibition, active = hit call of the paper
Settings in all cases: 20 µM;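 active = normalised median growth AUC below 0.1 of DMSO control; inactive = AUC 0.1 or higher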
P. vulgatus RND KO = test system: P. vulgatus RND KO
In short: (§1)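 Each strain went through two overnight passages under anaerobic conditions before growth in mGAM in 96-well plates, starting at OD578 0.01, with each compound from the approved-drug library at 20 μM and 1% DMSO. Inside an anaerobic incubator, OD578 was recorded every hour for 24 h. Growth curves were cut off at entry into stationary phase, and the area under the curve was calculated by the trapezoidal rule and normalised to vehicle wells on the same plate. Reported values are medians of three biological replicates.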

P. vulgatus WT = test system: P. vulgatus WT
In short: as §1

[1] = test system: S. enterica typhimurium WT
In short: as §1

[2] = test system: S. enterica typhimurium tolC KO
In short: as §1

Measured: growth AUC normalised to DMSO control
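Note: active when median AUC fell below 0.1.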

O=C1OC(c2ccc(O)cc2)(c2ccc(O)cc2)c2ccccc21 [Phenolphthalein]
inactive: P. vulgatus RND KO 0.979 | P. vulgatus WT 0.994 | [1] 1.02 | [2] 0.524

CC(=O)Oc1cc2c(s1)CCN(C(C(=O)C1CC1)c1ccccc1F)C2 (stereo not drawn) [Prasugrel]
inactive: P. vulgatus RND KO 1.06 | P. vulgatus WT 1.07 | [1] 1.03 | [2] 1.01

CCCCc1ncc(/C=C(\Cc2cccs2)C(=O)O)n1Cc1ccc(C(=O)O)cc1 [Eprosartan mesylate]
inactive: P. vulgatus RND KO 1.02 | P. vulgatus WT 1.02 | [1] 1.01 | [2] 1

CCOc1ccc2nc(S(N)(=O)=O)sc2c1 [Ethoxzolamide]
inactive: P. vulgatus RND KO 0.965 | P. vulgatus WT 1 | [1] 0.997 | [2] 0.998

CC(C)c1cc2c(cc1S(=O)(=O)O)[C@@]1(C)CCC[C@@](C)(C(=O)O)[C@@H]1CC2 [Ecabet sodium]
inactive: P. vulgatus RND KO 1.01 | P. vulgatus WT 1.02 | [1] 1.01 | [2] 0.988

O=c1[nH]c(=O)n([C@H]2C[C@H](O)[C@@H](CO)O2)cc1/C=C/Br [Brivudine]
inactive: P. vulgatus RND KO 1.02 | P. vulgatus WT 1.01 | [1] 1 | [2] 1.01

O=C1CC[C@@H](C(=O)N2CSC[C@H]2C(=O)O)N1 [Pidotimod]
inactive: P. vulgatus RND KO 0.991 | P. vulgatus WT 0.993 | [1] 1 | [2] 0.991

CN(CCOc1ccc(NS(C)(=O)=O)cc1)CCc1ccc(NS(C)(=O)=O)cc1 [Dofetilide]
inactive: P. vulgatus RND KO 0.985 | P. vulgatus WT 0.992 | [1] 0.999 | [2] 1

N[C@@H](C(=O)N[C@@H]1C(=O)N2C(C(=O)O)=C(Cl)CC[C@H]12)c1ccccc1 [Loracarbef]
active: P. vulgatus RND KO 0.00871 | P. vulgatus WT 0.00996 | [1] 0.018 | [2] 0.0264

CCCCc1oc2ccc(NS(C)(=O)=O)cc2c1C(=O)c1ccc(OCCCN(CCCC)CCCC)cc1 [Dronedarone hydrochloride]
inactive: P. vulgatus RND KO 1.01 | P. vulgatus WT 1.03 | [1] 1 | [2] 1

OC(CNCC(O)C1CCc2cc(F)ccc2O1)C1CCc2cc(F)ccc2O1 (stereo not drawn) [Nebivolol hydrochloride]
inactive: P. vulgatus RND KO 0.957 | P. vulgatus WT 1.01 | [1] 0.998 | [2] 0.925

OC[C@H]1O[C@@H](n2cnc3cncnc32)[C@H](O)[C@@H]1O [Nebularine]
inactive: P. vulgatus RND KO 0.991 | P. vulgatus WT 0.997 | [1] 1 | [2] 0.997

CO[C@@H]1[C@@H](OC(N)=O)[C@@H](O)[C@H](Oc2ccc3c(O)c(NC(=O)c4ccc(O)c(CC=C(C)C)c4)c(=O)oc3c2C)OC1(C)C [Novobiocin sodium salt]
active: P. vulgatus RND KO 0.0285 | P. vulgatus WT 0.021 | [2] 0.0104
inactive: [1] 0.999

NC(=O)c1ncn([C@@H]2O[C@H](CO)[C@@H](O)[C@H]2O)c1O [Mizoribine]
inactive: P. vulgatus RND KO 1.04 | P. vulgatus WT 1.01 | [1] 1.01 | [2] 0.996

C/C(=C1\CCOC(=O)S1)N(C=O)Cc1cnc(C)nc1N [Cycotiamine]
inactive: P. vulgatus RND KO 1.01 | P. vulgatus WT 1.07 | [1] 0.995 | [2] 1

CCOc1ccc(NC(=O)CC(C)O)cc1 (stereo not drawn) [Bucetin]
inactive: P. vulgatus RND KO 0.981 | P. vulgatus WT 0.981 | [1] 1 | [2] 0.992

OC[C@H]1O[C@H](O[C@H]2O[C@H](CO)[C@@H](O)[C@H](O)[C@H]2O)[C@H](O)[C@@H](O)[C@@H]1O [Trehalose dihydrate]
inactive: P. vulgatus RND KO 1 | P. vulgatus WT 1 | [1] 1.01 | [2] 1.01

O=P(O)(O)C(O)(Cn1ccnc1)P(=O)(O)O [Zoledronic acid hydrate]
inactive: P. vulgatus RND KO 0.972 | P. vulgatus WT 0.988 | [1] 1.01 | [2] 0.994

CC(C)(C)NCC(O)CSc1nc(-c2ccc(C(N)=O)s2)cs1 (stereo not drawn) [Arotinolol hydrochloride]
inactive: P. vulgatus RND KO 1.02 | P. vulgatus WT 1 | [1] 0.996 | [2] 1.01

Cc1cccc(C)c1OCC(=O)N[C@@H](Cc1ccccc1)[C@@H](O)C[C@H](Cc1ccccc1)NC(=O)[C@H](C(C)C)N1CCCNC1=O [Lopinavir]
inactive: P. vulgatus RND KO 1.06 | P. vulgatus WT 1.07 | [1] 1.01 | [2] 1.01

CN(C/C=C/C#CC(C)(C)C)Cc1cccc2ccccc12 [Terbinafine]
inactive: P. vulgatus RND KO 1.01 | P. vulgatus WT 0.998 | [1] 1.01 | [2] 0.928

Cc1c(C(=O)NN2CCCCC2)nn(-c2ccc(Cl)cc2Cl)c1-c1ccc(Cl)cc1 [Rimonabant]
inactive: P. vulgatus RND KO 1.05 | P. vulgatus WT 1.07 | [1] 1 | [2] 1
